ChEMBL document CHEMBL2218924, “A broad activity screen in support of a chemogenomic map for kinase signalling research and drug discovery” (Biochem J, 2013)

How the values were obtained:
[1] = target: Death-associated protein kinase 1 (Homo sapiens) (UniProt P53355); conditions: at 10 µM
[2] = target: Death-associated protein kinase 2 (Homo sapiens) (UniProt Q9UIK4); conditions: at 1 µM
[3] = target: Death-associated protein kinase 2 (Homo sapiens) (UniProt Q9UIK4); conditions: at 10 µM
[4] = target: T1, Serine/threonine-protein kinase DCLK2 (Homo sapiens) (UniProt Q8N568); conditions: at 1 µM
T1 sequence (whole entry): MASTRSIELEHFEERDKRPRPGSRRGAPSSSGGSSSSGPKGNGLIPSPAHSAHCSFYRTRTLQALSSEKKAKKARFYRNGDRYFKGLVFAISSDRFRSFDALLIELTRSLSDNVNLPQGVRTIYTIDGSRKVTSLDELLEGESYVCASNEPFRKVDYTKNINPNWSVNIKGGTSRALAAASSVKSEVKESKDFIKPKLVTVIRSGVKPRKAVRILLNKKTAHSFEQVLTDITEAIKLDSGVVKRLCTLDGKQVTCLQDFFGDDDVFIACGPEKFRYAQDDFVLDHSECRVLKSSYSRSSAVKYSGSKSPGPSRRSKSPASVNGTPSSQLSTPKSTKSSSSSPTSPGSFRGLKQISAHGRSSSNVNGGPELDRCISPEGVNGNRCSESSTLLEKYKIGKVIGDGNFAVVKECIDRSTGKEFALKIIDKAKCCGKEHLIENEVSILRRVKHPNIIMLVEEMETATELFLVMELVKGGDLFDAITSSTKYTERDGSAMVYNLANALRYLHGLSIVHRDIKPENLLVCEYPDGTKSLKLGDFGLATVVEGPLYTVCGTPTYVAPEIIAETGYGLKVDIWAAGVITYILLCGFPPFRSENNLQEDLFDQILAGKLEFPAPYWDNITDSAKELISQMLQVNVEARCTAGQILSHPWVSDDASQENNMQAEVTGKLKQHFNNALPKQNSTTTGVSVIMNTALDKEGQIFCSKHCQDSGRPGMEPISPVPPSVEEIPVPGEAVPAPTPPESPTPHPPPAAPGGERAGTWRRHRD

[5] = target: T1, Serine/threonine-protein kinase DCLK2 (Homo sapiens); conditions: at 10 µM
[6] = target: T2, Discoidin domain-containing receptor 2 (Homo sapiens) (UniProt Q16832); conditions: at 1 µM
T2 sequence (whole entry): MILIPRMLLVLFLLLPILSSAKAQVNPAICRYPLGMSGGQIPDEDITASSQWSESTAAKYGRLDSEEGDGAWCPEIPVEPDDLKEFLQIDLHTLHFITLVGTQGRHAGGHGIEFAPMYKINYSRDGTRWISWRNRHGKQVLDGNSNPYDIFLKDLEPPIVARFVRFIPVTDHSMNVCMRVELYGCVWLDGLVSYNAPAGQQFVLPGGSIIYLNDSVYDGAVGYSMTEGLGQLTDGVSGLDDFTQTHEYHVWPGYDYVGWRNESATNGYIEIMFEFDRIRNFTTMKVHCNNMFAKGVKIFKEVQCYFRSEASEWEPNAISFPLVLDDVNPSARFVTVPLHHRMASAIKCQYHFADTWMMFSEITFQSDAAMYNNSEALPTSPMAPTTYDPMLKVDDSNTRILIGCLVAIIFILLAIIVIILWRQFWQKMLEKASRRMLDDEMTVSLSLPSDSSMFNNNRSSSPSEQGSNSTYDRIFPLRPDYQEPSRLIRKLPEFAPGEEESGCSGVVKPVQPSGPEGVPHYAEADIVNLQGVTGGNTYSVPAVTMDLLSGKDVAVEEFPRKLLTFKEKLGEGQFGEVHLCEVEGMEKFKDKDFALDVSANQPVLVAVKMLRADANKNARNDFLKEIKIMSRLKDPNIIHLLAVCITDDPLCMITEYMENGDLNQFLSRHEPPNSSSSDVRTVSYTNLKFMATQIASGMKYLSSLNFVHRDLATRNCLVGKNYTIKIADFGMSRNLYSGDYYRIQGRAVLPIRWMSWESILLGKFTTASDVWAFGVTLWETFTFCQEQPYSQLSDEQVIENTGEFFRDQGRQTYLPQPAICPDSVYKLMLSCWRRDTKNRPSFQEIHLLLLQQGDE

[7] = target: T2, Discoidin domain-containing receptor 2 (Homo sapiens); conditions: at 10 µM
[8] = target: T3, Myotonin-protein kinase (Homo sapiens) (UniProt Q09013); conditions: at 1 µM
T3 sequence (whole entry): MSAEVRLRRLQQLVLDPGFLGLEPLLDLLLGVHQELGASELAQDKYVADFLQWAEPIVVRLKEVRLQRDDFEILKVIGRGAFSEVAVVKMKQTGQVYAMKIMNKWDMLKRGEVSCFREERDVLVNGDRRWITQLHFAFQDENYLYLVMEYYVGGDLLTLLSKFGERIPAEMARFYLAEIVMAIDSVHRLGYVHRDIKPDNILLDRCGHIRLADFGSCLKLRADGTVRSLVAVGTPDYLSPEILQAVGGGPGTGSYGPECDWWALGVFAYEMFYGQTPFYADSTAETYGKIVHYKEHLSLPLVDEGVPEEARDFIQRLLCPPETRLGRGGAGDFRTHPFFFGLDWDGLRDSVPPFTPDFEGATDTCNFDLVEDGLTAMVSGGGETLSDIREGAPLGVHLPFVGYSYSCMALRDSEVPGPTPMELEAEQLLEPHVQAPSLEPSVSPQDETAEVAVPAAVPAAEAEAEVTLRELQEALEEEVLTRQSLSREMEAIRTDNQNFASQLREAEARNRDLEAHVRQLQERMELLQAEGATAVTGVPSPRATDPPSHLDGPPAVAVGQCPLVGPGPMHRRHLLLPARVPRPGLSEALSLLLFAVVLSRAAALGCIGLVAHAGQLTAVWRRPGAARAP

[9] = target: T3, Myotonin-protein kinase (Homo sapiens); conditions: at 10 µM
[10] = target: T4, Serine/threonine-protein kinase 17A (Homo sapiens) (UniProt Q9UEE5); conditions: at 1 µM
T4 sequence (whole entry): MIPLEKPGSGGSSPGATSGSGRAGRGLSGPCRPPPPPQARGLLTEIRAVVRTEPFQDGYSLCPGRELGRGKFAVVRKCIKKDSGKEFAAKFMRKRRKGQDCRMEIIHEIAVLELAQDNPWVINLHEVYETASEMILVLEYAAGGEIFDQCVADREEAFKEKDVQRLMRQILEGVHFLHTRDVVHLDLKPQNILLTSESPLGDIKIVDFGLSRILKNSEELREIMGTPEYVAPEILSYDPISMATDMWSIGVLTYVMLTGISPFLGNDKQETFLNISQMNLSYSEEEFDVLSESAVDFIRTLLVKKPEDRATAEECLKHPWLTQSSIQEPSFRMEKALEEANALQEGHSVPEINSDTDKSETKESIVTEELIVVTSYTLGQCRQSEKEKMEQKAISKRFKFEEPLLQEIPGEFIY

[11] = target: T4, Serine/threonine-protein kinase 17A (Homo sapiens); conditions: at 10 µM
[12] = target: T5, Dual specificity tyrosine-phosphorylation-regulated kinase 2 (Homo sapiens) (UniProt Q92630); conditions: at 1 µM
T5 sequence (whole entry): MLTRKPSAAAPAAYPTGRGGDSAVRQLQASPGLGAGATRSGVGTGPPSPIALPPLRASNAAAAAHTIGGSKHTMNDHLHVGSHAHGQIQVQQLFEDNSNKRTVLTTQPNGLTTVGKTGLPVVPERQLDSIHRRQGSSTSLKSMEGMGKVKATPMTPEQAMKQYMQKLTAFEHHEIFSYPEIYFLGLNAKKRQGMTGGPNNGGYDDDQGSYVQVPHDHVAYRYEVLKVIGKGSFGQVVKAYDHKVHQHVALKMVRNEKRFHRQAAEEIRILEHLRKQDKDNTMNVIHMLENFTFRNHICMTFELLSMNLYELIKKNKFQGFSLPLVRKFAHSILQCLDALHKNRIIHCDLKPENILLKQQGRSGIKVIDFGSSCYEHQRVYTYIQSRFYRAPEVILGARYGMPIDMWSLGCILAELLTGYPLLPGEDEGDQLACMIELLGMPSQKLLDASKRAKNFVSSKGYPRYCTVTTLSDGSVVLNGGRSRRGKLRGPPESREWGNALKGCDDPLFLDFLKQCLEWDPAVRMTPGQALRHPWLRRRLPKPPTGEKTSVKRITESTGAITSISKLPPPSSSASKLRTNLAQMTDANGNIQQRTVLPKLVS

[13] = target: T5, Dual specificity tyrosine-phosphorylation-regulated kinase 2 (Homo sapiens); conditions: at 10 µM
[14] = target: Epidermal growth factor receptor (Homo sapiens) (UniProt P00533); conditions: at 1 µM
Sequence of Epidermal growth factor receptor (Homo sapiens) (P00533 whole entry): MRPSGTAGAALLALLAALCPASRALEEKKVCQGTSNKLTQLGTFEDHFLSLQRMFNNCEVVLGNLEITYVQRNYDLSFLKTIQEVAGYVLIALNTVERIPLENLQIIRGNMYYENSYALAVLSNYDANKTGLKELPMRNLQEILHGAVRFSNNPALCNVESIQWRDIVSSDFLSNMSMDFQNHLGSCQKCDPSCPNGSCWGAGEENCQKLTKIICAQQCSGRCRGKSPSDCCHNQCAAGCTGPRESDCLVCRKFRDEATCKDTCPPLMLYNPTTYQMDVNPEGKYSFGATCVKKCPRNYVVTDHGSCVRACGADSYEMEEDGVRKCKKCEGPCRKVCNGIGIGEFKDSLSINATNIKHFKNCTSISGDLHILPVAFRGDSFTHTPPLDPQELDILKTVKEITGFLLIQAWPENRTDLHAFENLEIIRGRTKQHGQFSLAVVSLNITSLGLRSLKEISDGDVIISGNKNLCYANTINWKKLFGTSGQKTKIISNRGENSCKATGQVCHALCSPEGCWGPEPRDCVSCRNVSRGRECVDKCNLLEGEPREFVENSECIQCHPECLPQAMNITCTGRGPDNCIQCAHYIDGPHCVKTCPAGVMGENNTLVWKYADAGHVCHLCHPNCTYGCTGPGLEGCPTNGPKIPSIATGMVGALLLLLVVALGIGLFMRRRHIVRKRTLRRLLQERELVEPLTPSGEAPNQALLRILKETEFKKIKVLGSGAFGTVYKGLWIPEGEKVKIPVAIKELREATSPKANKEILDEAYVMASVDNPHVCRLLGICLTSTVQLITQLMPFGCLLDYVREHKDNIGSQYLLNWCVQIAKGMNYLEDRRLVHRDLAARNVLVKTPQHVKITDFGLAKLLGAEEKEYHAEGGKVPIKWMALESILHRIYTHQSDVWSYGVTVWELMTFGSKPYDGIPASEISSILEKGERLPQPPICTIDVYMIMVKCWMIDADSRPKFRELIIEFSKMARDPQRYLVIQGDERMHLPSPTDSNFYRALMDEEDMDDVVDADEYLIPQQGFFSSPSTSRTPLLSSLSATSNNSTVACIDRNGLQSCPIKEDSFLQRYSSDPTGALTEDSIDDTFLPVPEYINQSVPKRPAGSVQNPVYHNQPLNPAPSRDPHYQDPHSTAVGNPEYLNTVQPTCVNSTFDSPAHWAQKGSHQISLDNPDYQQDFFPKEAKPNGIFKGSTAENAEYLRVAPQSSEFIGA

[15] = target: Epidermal growth factor receptor (Homo sapiens) (UniProt P00533); conditions: at 10 µM
[16] = target: T6, Ephrin type-A receptor 1 (Homo sapiens) (UniProt P21709); conditions: at 1 µM
T6 sequence (whole entry): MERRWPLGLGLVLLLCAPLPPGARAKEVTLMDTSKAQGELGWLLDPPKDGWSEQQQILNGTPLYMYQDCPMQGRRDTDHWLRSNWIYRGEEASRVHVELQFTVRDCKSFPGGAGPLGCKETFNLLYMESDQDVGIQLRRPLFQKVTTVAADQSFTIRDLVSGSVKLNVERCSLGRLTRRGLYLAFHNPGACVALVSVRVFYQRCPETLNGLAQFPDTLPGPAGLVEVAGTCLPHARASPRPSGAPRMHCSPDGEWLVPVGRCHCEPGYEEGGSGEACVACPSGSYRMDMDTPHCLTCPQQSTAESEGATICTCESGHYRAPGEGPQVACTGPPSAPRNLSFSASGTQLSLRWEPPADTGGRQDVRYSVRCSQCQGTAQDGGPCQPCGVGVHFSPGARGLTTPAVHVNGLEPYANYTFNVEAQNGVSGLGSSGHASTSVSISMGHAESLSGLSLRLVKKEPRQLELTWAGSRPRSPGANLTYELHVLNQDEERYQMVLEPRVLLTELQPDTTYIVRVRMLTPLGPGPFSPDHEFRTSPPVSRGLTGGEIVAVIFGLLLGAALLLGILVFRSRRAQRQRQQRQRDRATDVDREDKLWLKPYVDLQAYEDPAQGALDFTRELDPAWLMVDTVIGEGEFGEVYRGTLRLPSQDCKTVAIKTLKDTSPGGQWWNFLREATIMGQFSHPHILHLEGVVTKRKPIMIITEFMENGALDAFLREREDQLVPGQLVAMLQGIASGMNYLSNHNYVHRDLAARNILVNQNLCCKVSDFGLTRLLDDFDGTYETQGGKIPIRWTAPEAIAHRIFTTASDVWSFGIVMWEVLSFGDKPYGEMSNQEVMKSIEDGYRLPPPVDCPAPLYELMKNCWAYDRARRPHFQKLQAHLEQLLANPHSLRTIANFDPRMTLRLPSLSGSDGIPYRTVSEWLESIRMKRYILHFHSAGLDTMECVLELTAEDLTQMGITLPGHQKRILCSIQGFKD

[17] = target: T6, Ephrin type-A receptor 1 (Homo sapiens); conditions: at 10 µM
[18] = target: Ephrin type-A receptor 2 (Homo sapiens) (UniProt P29317); conditions: at 1 µM
Sequence of Ephrin type-A receptor 2 (Homo sapiens) (P29317 whole entry): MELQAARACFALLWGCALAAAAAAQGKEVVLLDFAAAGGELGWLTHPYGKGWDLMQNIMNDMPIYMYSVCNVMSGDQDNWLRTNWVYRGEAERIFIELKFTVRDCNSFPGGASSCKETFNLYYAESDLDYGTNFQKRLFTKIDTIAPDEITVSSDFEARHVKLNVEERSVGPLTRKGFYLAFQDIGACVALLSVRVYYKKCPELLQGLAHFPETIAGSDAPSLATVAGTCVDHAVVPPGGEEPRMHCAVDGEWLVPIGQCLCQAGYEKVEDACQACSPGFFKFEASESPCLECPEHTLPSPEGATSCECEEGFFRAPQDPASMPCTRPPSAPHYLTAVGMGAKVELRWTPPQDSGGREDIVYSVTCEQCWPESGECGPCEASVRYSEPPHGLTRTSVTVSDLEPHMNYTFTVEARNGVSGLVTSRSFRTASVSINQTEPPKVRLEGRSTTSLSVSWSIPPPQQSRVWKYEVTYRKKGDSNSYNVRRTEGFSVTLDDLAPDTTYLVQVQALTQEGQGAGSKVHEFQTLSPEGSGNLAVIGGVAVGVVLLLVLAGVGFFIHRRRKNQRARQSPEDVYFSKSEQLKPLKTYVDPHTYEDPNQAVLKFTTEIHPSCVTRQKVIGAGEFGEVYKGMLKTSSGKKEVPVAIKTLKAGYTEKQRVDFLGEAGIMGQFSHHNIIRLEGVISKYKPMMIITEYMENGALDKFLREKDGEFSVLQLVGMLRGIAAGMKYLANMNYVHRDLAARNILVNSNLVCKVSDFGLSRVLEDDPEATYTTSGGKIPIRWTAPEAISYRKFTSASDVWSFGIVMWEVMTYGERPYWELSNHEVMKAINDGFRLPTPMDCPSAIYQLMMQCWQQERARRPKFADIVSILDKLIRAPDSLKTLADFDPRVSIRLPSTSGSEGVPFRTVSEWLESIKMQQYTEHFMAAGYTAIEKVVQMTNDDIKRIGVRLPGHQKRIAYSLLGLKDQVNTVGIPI

[19] = target: Ephrin type-A receptor 2 (Homo sapiens) (UniProt P29317); conditions: at 10 µM
[20] = target: T7, Ephrin type-A receptor 3 (Homo sapiens) (UniProt P29320); conditions: at 1 µM
T7 sequence (whole entry): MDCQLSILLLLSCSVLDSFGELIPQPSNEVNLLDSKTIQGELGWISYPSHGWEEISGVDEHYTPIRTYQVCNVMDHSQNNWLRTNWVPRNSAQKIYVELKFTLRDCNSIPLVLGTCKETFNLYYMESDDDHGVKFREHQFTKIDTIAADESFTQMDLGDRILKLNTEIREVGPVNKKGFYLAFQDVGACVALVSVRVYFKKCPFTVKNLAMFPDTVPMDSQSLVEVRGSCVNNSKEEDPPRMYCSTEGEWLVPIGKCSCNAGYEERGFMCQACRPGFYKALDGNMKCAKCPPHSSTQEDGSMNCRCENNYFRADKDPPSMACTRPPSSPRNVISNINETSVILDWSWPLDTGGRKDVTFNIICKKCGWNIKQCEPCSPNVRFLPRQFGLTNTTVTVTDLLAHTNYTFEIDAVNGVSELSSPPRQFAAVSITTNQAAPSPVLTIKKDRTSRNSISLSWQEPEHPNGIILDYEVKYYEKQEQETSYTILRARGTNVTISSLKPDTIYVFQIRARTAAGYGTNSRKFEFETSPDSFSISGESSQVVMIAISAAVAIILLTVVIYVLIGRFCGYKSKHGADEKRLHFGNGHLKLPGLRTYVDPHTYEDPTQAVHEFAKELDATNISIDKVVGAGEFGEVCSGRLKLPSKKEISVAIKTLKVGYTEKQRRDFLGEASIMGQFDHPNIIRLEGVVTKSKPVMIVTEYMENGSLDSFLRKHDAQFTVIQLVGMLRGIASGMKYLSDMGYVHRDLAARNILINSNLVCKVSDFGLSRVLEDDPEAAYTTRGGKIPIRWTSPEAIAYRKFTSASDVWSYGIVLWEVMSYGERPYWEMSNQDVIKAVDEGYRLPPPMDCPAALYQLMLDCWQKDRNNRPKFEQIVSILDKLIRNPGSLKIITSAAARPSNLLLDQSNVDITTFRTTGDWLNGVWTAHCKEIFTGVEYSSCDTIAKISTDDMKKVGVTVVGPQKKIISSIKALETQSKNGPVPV

Sequence of Death-associated protein kinase 2 (Homo sapiens) (Q9UIK4 whole entry, looked up): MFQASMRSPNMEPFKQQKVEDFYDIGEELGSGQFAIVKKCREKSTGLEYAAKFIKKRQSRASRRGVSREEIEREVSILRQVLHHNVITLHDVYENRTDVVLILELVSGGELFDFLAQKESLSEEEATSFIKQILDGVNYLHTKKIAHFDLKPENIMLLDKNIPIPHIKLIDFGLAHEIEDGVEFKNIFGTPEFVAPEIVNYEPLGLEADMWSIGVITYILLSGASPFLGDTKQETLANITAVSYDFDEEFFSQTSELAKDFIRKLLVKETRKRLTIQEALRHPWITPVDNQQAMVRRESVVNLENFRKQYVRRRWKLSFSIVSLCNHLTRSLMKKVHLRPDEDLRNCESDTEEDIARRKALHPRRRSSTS
Sequence of Death-associated protein kinase 1 (Homo sapiens) (P53355 whole entry, looked up): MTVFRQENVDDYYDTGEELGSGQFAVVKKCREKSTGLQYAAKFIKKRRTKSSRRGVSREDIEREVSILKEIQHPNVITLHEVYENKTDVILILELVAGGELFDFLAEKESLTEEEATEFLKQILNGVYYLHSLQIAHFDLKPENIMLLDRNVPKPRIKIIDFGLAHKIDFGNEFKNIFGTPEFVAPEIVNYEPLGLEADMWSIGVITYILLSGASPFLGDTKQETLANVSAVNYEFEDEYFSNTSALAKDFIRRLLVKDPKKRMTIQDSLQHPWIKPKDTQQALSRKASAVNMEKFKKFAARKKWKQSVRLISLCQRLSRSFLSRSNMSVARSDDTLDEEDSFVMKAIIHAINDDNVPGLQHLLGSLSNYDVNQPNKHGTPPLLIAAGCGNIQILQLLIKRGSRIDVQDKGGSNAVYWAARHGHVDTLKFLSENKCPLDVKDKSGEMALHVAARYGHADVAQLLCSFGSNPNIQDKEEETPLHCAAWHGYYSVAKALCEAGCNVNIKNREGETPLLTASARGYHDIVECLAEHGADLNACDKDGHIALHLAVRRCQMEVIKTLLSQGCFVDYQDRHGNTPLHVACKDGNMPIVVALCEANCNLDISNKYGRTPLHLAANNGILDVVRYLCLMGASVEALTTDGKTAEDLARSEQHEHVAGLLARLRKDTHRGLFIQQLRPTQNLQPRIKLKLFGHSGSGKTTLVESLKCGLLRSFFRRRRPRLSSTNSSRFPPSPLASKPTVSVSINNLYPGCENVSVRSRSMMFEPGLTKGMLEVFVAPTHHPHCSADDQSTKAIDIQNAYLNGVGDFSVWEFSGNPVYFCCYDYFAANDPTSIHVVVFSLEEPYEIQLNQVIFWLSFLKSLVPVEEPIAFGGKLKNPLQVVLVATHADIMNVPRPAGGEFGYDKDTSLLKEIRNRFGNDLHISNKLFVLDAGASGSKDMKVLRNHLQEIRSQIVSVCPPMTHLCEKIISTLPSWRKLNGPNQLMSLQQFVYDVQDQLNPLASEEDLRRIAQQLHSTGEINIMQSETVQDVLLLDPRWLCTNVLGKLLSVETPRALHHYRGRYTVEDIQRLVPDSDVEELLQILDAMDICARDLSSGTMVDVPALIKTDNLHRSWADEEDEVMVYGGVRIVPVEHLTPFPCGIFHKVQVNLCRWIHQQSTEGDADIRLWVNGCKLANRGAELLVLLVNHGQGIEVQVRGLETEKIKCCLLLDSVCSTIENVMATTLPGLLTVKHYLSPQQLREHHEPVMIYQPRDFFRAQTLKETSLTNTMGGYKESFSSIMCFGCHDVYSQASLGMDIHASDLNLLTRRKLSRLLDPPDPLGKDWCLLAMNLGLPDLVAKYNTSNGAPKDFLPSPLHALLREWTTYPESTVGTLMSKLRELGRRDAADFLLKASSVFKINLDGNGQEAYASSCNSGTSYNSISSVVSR

Row | SMILES | residual activity [1] [%] | residual activity [2] [%] | residual activity [3] [%] | residual activity [4] [%] | residual activity [5] [%] | residual activity [6] [%] | residual activity [7] [%] | residual activity [8] [%] | residual activity [9] [%] | residual activity [10] [%] | residual activity [11] [%] | residual activity [12] [%] | residual activity [13] [%] | residual activity [14] [%] | residual activity [15] [%] | residual activity [16] [%] | residual activity [17] [%] | residual activity [18] [%] | residual activity [19] [%] | residual activity [20] [%]
1 | O=C(Nc1cccc(Nc2nccc(Nc3cccc(C(F)(F)F)c3)n2)c1)C1CC1 | 60 | 93 | 68 | 82 | 102 | 79 | 30 | 72 | 125 | 73 | 10 | 95 | 96 | 61 | 19 | 22 | 22 | 79 | 19 | 95
2 | O=C1NC(=O)/C(=C\c2ccc3nccnc3c2)S1 | 78 | 68 | 27 | 73 | 71 | 109 | 101 | 114 | 122 | 63 | 19 | 7 | -4 | 100 | 113 | 95 | 90 | 100 | 111 | 91
3 | Cn1nc2c3c(cccc31)C(=O)c1ccccc1-2 | 77 | 93 | 76 | 75 | 89 | 100 | 104 | 127 | 84 | 50 | 20 | 91 | 75 |  |  | 88 | 68 | 92 | 97 | 88
